SMN2 splice enh: qHTS Assay for Enhancers of SMN2 Splice Variant Expression | HEK293 SMN2-luciferase splicing reporter, luminescence, 30-36 h | AID 1458, 2008 | Potency, µM (top dose mostly 46.1 µM), actives largely listed as activators | actives 2.8% (n = 210,000); also: nearly all actives have a fitted effect of over 55% in size
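HEK293 cells carry an SMN2 minigene-luciferase reporter in which exon 7 inclusion puts luciferase in frame. Cells were seeded at 2000 cells/well, attached for 10-12 hours, then exposed to compounds for 30-36 hours at 37C before ONE-Glo luminescence.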
FLuc modulator: qHTS profiling assay for firefly luciferase inhibitor/activator using purifed enzyme and Km concentrations of substrates (counterscreen for miR-21 project) | purified FLuc, Km substrates, luminescence inhibition | Luciferin 4-monooxygenase (Photinus pyralis), P08659 | actives 6.9% (n = 360,000) | Potency, µM (doses to about 57.5 µM), actives largely listed as inhibitors | AID 588342, 2011; also: nearly all actives have a fitted effect of over 55% in size
Target sequence (P08659 whole entry, looked up): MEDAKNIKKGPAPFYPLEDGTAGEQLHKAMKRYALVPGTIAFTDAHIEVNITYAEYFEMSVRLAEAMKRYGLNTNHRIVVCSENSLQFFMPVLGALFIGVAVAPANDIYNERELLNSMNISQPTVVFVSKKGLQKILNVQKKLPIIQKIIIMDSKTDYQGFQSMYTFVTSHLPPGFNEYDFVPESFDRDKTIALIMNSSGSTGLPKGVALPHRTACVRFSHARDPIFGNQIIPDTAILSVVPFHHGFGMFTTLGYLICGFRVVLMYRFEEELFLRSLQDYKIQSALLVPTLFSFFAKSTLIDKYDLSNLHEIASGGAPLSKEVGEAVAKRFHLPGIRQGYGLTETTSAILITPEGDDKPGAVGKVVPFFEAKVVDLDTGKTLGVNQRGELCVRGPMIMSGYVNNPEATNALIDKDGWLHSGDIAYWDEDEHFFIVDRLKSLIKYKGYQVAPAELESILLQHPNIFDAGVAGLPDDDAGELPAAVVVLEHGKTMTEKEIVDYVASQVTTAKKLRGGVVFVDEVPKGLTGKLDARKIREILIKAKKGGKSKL
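Biochemical qHTS of compounds, final roughly 60 µM downward over six points, against 10 nM purified firefly luciferase using Km concentrations of substrates (10 uM D-luciferin, 10 uM ATP) in Tris acetate pH 7.5 buffer; luminescence output.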
Rab9 promoter act: qHTS Assay for Rab9 Promoter Activators. Huh7 Rab9 promoter-luciferase reporter, luminescence, 24 h. Potency, µM (doses to about 9.22 µM), most hits filed as activators. actives 2.8% (n = 320,000). AID 485297, 2010; also: nearly all actives have a fitted effect of over 60% in size
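Steps: seed 1500 Huh7 Rab9-luc cells per well, rest 2 h at 37 °C; add compound in DMSO; incubate 24 h; add luciferase reagent, 10 min ambient; read luminescence.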
NPC1 promoter act: qHTS Assay for NPC1 Promoter Activators; actives 2.4% (n = 320,000); Potency, µM (doses to about 9.22 µM), usual class: activators; Huh7 NPC1 promoter luciferase reporter, 24 h; AID 485313, 2010; also: nearly all actives have a fitted effect of over 60% in size
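Readout is luciferase luminescence, reflecting NPC1 promoter activation in stably transfected Huh7 cells after 24 h compound exposure at 37 °C in reduced-serum medium with 10% FBS.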
ELG1 DNA repair: qHTS screen for small molecules that inhibit ELG1-dependent DNA repair in human embryonic kidney (HEK293T) cells expressing luciferase-tagged ELG1; HEK293T ELG1-luciferase reporter, luminescence, 16 h; DNA damage induced by 5-fluorouridine; Potency, µM (highest dose often 46.1 µM), usual class: inhibitors; actives 2.3% (n = 330,000); AID 504467, 2011; also: nearly all actives have a fitted effect of over 55% in size
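Step one: seed 2,000 cells per well. Step two: pin-transfer compound or DMSO alongside 5-fluorouridine. Step three: incubate 16 hr, 37 °C, 5% CO2. Step four: add ONE-Glo, wait 30 min, read luminescence.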
ELG1 genotox: qHTS screen for small molecules that induce genotoxicity in human embryonic kidney (HEK293T) cells expressing luciferase-tagged ELG1. HEK293T ELG1-luciferase reporter, luminescence, 16 h. actives 1.3% (n = 330,000). Potency, µM (series often up to 46 µM), usual class: activators. AID 504466, 2011; also: nearly all actives have a fitted effect of over 60% in size
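Luminescence read-out: rising ELG1-luciferase signal, reflecting elevated ELG1 protein under genetic stress, flags genotoxic compounds. Cells were treated for 16 hr at 37 °C before ONE-Glo detection.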
Large screens that a line does not name were inactive. This is a sample that favours compounds with a hit; in the whole collection about 9.4% have one here. Calls follow the shape of the dose curve; as a rule, active = well fitted curve in the direction sought with a large enough effect; inconclusive = small, poorly fitted or top-dose-only effect, or another doubt; inactive = no such curve, though single readings can be large; an effect the other way counts as inactive or inconclusive.

O=C(CCCCn1c(=O)c2ccccc2n(CC(=O)Nc2cccc(F)c2)c1=O)NCCc1ccccc1	none (no result: Rab9 promoter act, NPC1 promoter act, ELG1 DNA repair, ELG1 genotox)
C/C(=N\NC(=O)COc1ccc([N+](=O)[O-])cc1)c1ccco1	none (no result: SMN2 splice enh)
CCCN=C(C)c1c(-c2ccccc2)[nH]n(-c2nc3ccccc3s2)c1=O	FLuc modulator inconclusive, NPC1 promoter act inconclusive, ELG1 DNA repair inconclusive
Cc1ccc(CNC(=O)CNS(=O)(=O)c2cccs2)cc1	none (no result: SMN2 splice enh, Rab9 promoter act, NPC1 promoter act, ELG1 DNA repair, ELG1 genotox)
CN(C)c1ccc(NC(=O)CCCc2ccccc2)cc1	SMN2 splice enh 15.8µM, FLuc modulator 2.39µM, Rab9 promoter act 1.58µM, NPC1 promoter act 3.98µM, ELG1 DNA repair inconclusive, ELG1 genotox 0.92µM
Cc1ccc(O)c(NC(=O)CCSc2nc(-c3ccco3)cc(C(F)(F)F)n2)c1	none (no result: Rab9 promoter act, NPC1 promoter act, ELG1 DNA repair, ELG1 genotox)
Cc1ccc2nc(C)c(C(=O)N/N=C/c3ccc(C(=O)O)cc3)cc2c1	FLuc modulator 5.4µM, Rab9 promoter act inconclusive (no result: SMN2 splice enh)
CC(=O)Nc1ccc(S(=O)(=O)Nc2ccc(-c3cn4c(C)csc4n3)cc2)cc1	FLuc modulator 17µM (no result: SMN2 splice enh, Rab9 promoter act, NPC1 promoter act, ELG1 DNA repair, ELG1 genotox)
O=C(COc1ccccc1Cl)Nc1cccc(S(=O)(=O)NC2=NCCCCC2)c1	FLuc modulator 19µM (no result: SMN2 splice enh)
O=C1c2ccccc2S(=O)(=O)N1CC1CC(c2ccccc2Cl)=NO1 (stereo unspecified)	SMN2 splice enh 4µM, FLuc modulator 2.7µM, Rab9 promoter act 3.2µM, NPC1 promoter act 3.2µM, ELG1 DNA repair inconclusive, ELG1 genotox 12µM
Cc1ccc(CONC(=O)c2cccc(C)c2)cc1	FLuc modulator inconclusive, Rab9 promoter act inconclusive, ELG1 DNA repair inconclusive (no result: SMN2 splice enh)
COc1ccc(-c2noc(-c3ccc(NCc4cccnc4)c([N+](=O)[O-])c3)n2)cc1	none (no result: SMN2 splice enh, Rab9 promoter act, NPC1 promoter act, ELG1 DNA repair, ELG1 genotox)
O=[N+]([O-])c1ccc2cn(-c3ccccc3)nc2c1	SMN2 splice enh 17.8µM, FLuc modulator 9.53µM, Rab9 promoter act 2µM, NPC1 promoter act inconclusive, ELG1 DNA repair inconclusive, ELG1 genotox inconclusive
Cc1ccc([N+](=O)[O-])cc1N=Nc1c(-c2ccc([N+](=O)[O-])cc2)[nH]n(C(N)=S)c1=O	ELG1 DNA repair inconclusive
COc1ccc(CCNC(=O)C(=O)Nc2ccccc2F)cc1	none (no result: Rab9 promoter act, NPC1 promoter act, ELG1 DNA repair, ELG1 genotox)
Cc1cccc(-c2cc3nc4c(c(N5CCOCC5)n3n2)CCCC4)c1	FLuc modulator 2.39µM, Rab9 promoter act inconclusive, NPC1 promoter act inconclusive, ELG1 DNA repair inconclusive, ELG1 genotox inconclusive
COc1ccc(N=Cc2c[nH][nH]c2=O)cc1	none
CCOc1ccc(NC(=O)COC(=O)C2C3CC4OC(=O)C2C4C3)cc1 (stereo unspecified)	none (no result: SMN2 splice enh)
Cc1ccc(NC(=O)C2CCN(S(=O)(=O)c3ccc4c(c3)CCCC(=O)N4)CC2)c(Cl)c1	none (no result: SMN2 splice enh, Rab9 promoter act, NPC1 promoter act, ELG1 DNA repair, ELG1 genotox)
COCCN1CCN(c2c3c(nc4cc(-c5cccc(F)c5)nn24)CCC3)CC1	ELG1 DNA repair inconclusive
CCc1nc2ccccc2c(C(=O)OCC(=O)Nc2ccc(S(=O)(=O)N3CCOCC3)cc2)c1C	ELG1 DNA repair 18µM
Cc1cccc(Nc2nnc(SCC(=O)NCc3cccs3)s2)c1	FLuc modulator 10.7µM
Cn1c2ccccc2c(=O)c2ccc(C#CC3(O)CCCCC3)cc21	FLuc modulator 0.38µM, Rab9 promoter act 0.32µM, NPC1 promoter act 0.32µM, ELG1 DNA repair inconclusive, ELG1 genotox inconclusive (no result: SMN2 splice enh)
COc1ccc(COCC(O)CN2CCN(S(=O)(=O)c3ccc(C(C)C)cc3)CC2)cc1 (stereo unspecified)	ELG1 DNA repair 13µM (no result: SMN2 splice enh)
CO[C@@H]1/C=C\O[C@@]2(C)Oc3c(C)c(O)c4c(c3C2=O)C(=N[C@H]2CC[C@H](O)O[C@@H]2C)C=C(NC(=O)/C(C)=C\C(=O)[C@@H]2C[C@@H]2[C@@H](O)[C@H](C)[C@@H](O)[C@H](C)[C@H](OC(C)=O)[C@@H]1C)C4=O	none (no result: FLuc modulator, Rab9 promoter act, NPC1 promoter act, ELG1 DNA repair, ELG1 genotox)
O=C(Nc1sc2c(c1C(=O)O)CCCCC2)c1ccccc1F	SMN2 splice enh 5.6µM, FLuc modulator 11µM, Rab9 promoter act 4µM, NPC1 promoter act 3.2µM
Cc1ccc(C)c(NC(=S)c2ccccn2)c1	FLuc modulator 17µM, ELG1 DNA repair inconclusive
CN(C)c1cccc(C(=O)Nc2ccc(N3CCOCC3)cc2)c1	SMN2 splice enh inconclusive, FLuc modulator 21µM, Rab9 promoter act inconclusive, ELG1 DNA repair inconclusive, ELG1 genotox inconclusive
CN(c1ccc(OCC(=O)Nc2nc3ccccc3s2)cc1)S(=O)(=O)c1ccccc1	ELG1 DNA repair 8.2µM (no result: SMN2 splice enh)

Screens (PubChem)
